# Test results published in the supplement of paper PMC12669032.
# “And” between values parts separate entries of the source, which are not always exact repeats. Equal values may be shown once. A number with no mark means an inactive call.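 How the source made its calls: active = AUC reduced over 20% with Padj below 0.05 in at least 2 of 3 replicates; inactive = otherwise.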
# Test system: Fusobacterium nucleatum subsp. animalis
# Test: growth AUC relative to DMSO control (median of replicates) (fraction); higher = more growth (less inhibition), active = hit call of the paper
# Details: 20 µM; 24 h
# Procedure, shortened: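 Each value is the median of three biological replicates, grown on separate days, of a gut bacterial monoculture incubated anaerobically at 37 °C in mGAM with 20 µM compound (1% DMSO). Cultures started at OD600 0.05 and were read at OD600 hourly for 24 h, with the minimum OD set to 0. Area under the growth curve was normalised to the plate median of solvent-only wells, or to row and column medians on the industrial chemical plate.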
row,SMILES,growth AUC
1,Cc1cccc(C)c1N,0.927
2,C=CCOC(=O)C(C)(C)OC(=O)c1cc(-n2c(=O)cc(C(F)(F)F)n(C)c2=O)ccc1Cl,1.09
3,CCOP(=O)(NC(C)C)Oc1ccc(S(C)(=O)=O)c(C)c1 (centres undefined),1.03
4,Cc1cc(OC(=O)N(C)C)nn1C(=O)N(C)C,1.03
5,CCCCCCCCSC(=O)Oc1cc(Cl)nnc1-c1ccccc1,0.914
6,CC1(C(=O)Nc2ccc(O)c(Cl)c2Cl)CCCCC1,0.915
7,CC(Oc1ccc(Oc2ccc(Cl)cc2Cl)cc1)C(=O)O (racemic),0.961
8,C[Si](Cn1cncn1)(c1ccc(F)cc1)c1ccc(F)cc1,0.9
9,CN(C)C1CSSSC1.O=C(O)C(=O)O,1.05
10,COP(=S)(OC)SCn1nnc2ccccc2c1=O,0.916
11,CCSC(=O)N1CCCCCC1,1.06
12,O=C(O)c1c(Cl)ccc2cc(Cl)cnc12,1.02
13,CCCSP(=S)(OCC)Oc1ccc(SC)cc1 (centres undefined),1.07
14,Cc1cc(C(F)(C(F)(F)F)C(F)(F)F)ccc1NC(=O)c1cccc(I)c1C(=O)NC(C)(C)CS(C)(=O)=O,1.13
15,Cc1cc(Cl)ccc1O,1.07
16,COc1cc(OC)nc(NC(=O)NS(=O)(=O)c2ncccc2C(=O)N(C)C)n1,1.05
17,Cc1cccc2sc3nncn3c12,0.988
18,CCC(C)c1cc([N+](=O)[O-])cc([N+](=O)[O-])c1O (centres undefined),0.737
19,CCOP(=S)(OCC)SCSC(C)(C)C,0.902
20,CCNc1nc(Cl)nc(NC(C)(C)C#N)n1,0.949

row,SMILES,growth AUC
1,Cc1ccccc1C(=O)Nc1cccc(OC(C)C)c1,0.955
2,N#CN=C1SCCN1Cc1ccc(Cl)nc1,1.11
3,COP(=O)(OC)Oc1ccc(S(C)=O)c(C)c1 (centres undefined),0.911
4,COCC(=O)N(c1c(C)cccc1C)[C@H](C)C(=O)OC,1.02
5,CC(=NC#N)N(C)Cc1ccc(Cl)nc1,0.987 and 0.952
6,CC1(C)C(C(=O)OC(C#N)c2cccc(Oc3ccccc3)c2)C1(C)C (centres undefined),0.928
7,CNC(=O)Oc1cc(C)c(N(C)C)c(C)c1,0.952
8,CN(C)C(=S)SSC(=S)N(C)C,1.09
9,CCOP(=S)(OCC)SCn1nnc2ccccc2c1=O,1.09
10,[CH3][Hg][Cl],0.956
11,CCCCc1c(C)nc(NCC)nc1OS(=O)(=O)N(C)C,0.968
12,CC1(C)[C@H](/C=C(\Cl)C(F)(F)F)[C@@H]1C(=O)O[C@@H](C#N)c1cccc(Oc2ccccc2)c1,0.953
13,CCCN(CCOc1c(Cl)cc(Cl)cc1Cl)C(=O)n1ccnc1,1
14,CCOP(=S)(OCC)Oc1cc(Cl)c(Br)cc1Cl,1.08
15,C/C(=N\NC(=O)Nc1cc(F)cc(F)c1)c1ncccc1C(=O)[O-].[Na+],1.09
16,C1=Cc2cccc3cccc1c23,1.02
17,CCc1ccc(C(=O)NN(C(=O)c2cc(C)cc(C)c2)C(C)(C)C)cc1,0.882
18,C#CCOc1ccc(CCNC(=O)C(OCC#C)c2ccc(Cl)cc2)cc1OC (centres undefined),0.943
19,COC(=O)c1ccccc1S(=O)(=O)NC(=O)Nc1nc(C)nc(OC)n1,0.913
